G9a block: blocks human histone lysine methyltransferase G9a; G9a H3K9 monomethylation, AlphaScreen, 2 h; AID 504332; Q96KQ7; Potency, µM (titrated, usually from 102 µM), usual class: inhibitors; 8.8% of 350,000 active; also: nearly all actives have a fitted effect of over 75% in size
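Methyltransferase reactions run at room temperature for 2 h (20 nM enzyme, 500 nM biotin-H3K9 peptide, 20 uM SAM) after a 15 min compound preincubation; product detected by AlphaScreen beads and anti-H3K9me1 antibody.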
VDR inh: vitamin D3 receptor (human) inhibition; P11473; 0.93% of 400,000 active; Potency, µM, usual class: inhibitors; AID 504847; VDR-SRC2-3 peptide fluorescence polarization, 2 h
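Two reagent solutions held at 4 deg C in the dark were dispensed, compounds pinned at 23 nl, and the mixture incubated 2 h at room temperature. Read-out: fluorescence polarization of VDR–SRC2-3 peptide binding.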
HP1b binding inh: inhibitors of HP1-beta chromodomain binding to methylated histone tails | AlphaScreen HP1-beta / biotin-H3K9me3 peptide binding | Potency, µM (doses to about 114 µM), hits mostly inhibitors | 0.56% of 390,000 active | AID 540317; also: nearly all actives have a fitted effect of over 70% in size
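Compound inhibition of the preformed complex between 50 nM HP1-beta and 50 nM biotinylated H3K9me3 peptide was read by AlphaScreen. Buffer was PBS pH 7.4 with 0.01% Tween-20. Incubations ran 30 min at room temperature, with 10 ug/mL donor/acceptor beads.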
BAZ2B inh: BAZ2B (human) inhibition; 4.4% of 360,000 active; AlphaScreen BAZ2B-H3K14Ac peptide displacement; Q9UIF8; Potency, µM (doses to about 114 µM), actives largely listed as inhibitors; also: nearly all actives have a fitted effect of over 60% in size
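AlphaScreen displacement of biotin-H3(5-23)K14Ac peptide (50 nM final) from BAZ2B (50 nM final) in PBS pH 7.4, 0.01% Tween-20; complex preformed 30 min RT, then compounds (top 110 uM) 30 min RT, beads 20 min dark.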
JMJD2A Tudor inh: JMJD2A Tudor domain (human) inhibition; Potency, µM (highest dose often 114 µM), hits mostly inhibitors; AID 504339; 4.4% of 390,000 active; AlphaScreen JMJD2A-Tudor / H3K4me3 peptide binding; also: nearly all actives have a fitted effect of over 50% in size
Target sequence (O75164 whole entry, looked up, the tested form may be a part): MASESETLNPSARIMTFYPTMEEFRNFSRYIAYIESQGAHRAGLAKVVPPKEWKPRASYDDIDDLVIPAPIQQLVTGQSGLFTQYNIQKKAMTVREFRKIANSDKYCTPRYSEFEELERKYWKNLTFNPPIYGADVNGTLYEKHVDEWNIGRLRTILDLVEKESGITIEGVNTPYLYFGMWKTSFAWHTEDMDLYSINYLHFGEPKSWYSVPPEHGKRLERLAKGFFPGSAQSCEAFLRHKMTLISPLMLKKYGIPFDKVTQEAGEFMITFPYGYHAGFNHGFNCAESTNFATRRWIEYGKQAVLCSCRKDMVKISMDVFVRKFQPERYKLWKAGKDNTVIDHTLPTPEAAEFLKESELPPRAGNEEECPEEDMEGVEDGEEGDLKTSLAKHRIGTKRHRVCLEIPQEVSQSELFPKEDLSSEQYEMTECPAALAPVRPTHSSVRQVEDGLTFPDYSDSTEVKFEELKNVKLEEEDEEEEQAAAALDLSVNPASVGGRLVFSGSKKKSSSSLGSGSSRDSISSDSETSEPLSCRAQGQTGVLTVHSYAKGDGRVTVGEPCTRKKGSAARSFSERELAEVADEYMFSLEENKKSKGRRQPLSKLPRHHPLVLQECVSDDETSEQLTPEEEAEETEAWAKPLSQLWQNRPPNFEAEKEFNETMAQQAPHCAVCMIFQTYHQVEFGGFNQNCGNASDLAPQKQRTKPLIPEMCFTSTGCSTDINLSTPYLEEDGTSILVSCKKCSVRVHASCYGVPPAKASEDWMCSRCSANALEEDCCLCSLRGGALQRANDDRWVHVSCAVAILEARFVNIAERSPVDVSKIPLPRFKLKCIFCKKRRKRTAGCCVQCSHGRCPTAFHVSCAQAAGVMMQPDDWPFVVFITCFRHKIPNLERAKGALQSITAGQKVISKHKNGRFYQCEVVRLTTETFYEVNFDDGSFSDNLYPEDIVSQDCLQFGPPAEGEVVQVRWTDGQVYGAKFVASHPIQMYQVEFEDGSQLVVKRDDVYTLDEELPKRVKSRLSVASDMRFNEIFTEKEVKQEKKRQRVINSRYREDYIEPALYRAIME
PLK1 PBD inh: PLK1 (human) polo-box domain binding inhibition | P53350 | AID 720504 | 2.8% of 360,000 active | Potency, µM, most hits filed as inhibitors | Plk1 PBD binding of FITC phosphopeptide, fluorescence polarization; also: series mostly up to about 57 µM; nearly all actives have a fitted effect of over 65% in size
Numbers stand for hits; – = inactive; ? = inconclusive; · = not tested or not shown; [ ] = dose if it differs, or a comment. Sampled rows, rich in hits. Any-hit rate of the full collection: about 11%. Calls follow the shape of the dose curve; as a rule, active = well fitted curve in the direction sought with a large enough effect; inconclusive = small, poorly fitted or top-dose-only effect, or another doubt; inactive = no such curve, though single readings can be large; an effect the other way counts as inactive or inconclusive.

SMILES | G9a block | VDR inh | HP1b binding inh | BAZ2B inh | JMJD2A Tudor inh | PLK1 PBD inh
CC1(C)N=C(N)NC(Nc2ccccc2Cl)=N1 | – | – | – | – | – | –
O=C(COC(=O)c1ccc2ccccc2c1O)NCC(F)(F)F | – | – | – | 79µM | ? | 27µM
Cc1[nH]c(-c2ccc3c(c2)OCO3)nc1C(=O)O | 10µM | – | – | 50µM | 22µM | –
CC(C)C(NS(=O)(=O)c1ccc2c(c1)OCCCO2)C(=O)O (stereo unspecified) | – | 45µM | ? | – | ? | 24µM
COc1cc([N+](=O)[O-])cc(/C=N/NC(=O)C(O)(c2ccccc2)c2ccccc2)c1O | – | – | – | ? | – | –
Cc1cc(C)nc(SCC(=O)Nc2ncc(C(F)(F)F)cc2Cl)n1 | – | – | – | – | – | –
C#CCOCCOCCOCCNc1nc(N2CCN(C(=O)Cn3cc(CC(C)O)nn3)CC2)nc(N2CCN(C(=O)[C@H]([C@@H](C)CC)n3cc(CCCCN)nn3)CC2)n1 (stereo partly specified) | · | – | – | · | – | –
O=C(NC1CCCCC1)Oc1cc2oc(=O)sc2cc1Br | 39.8µM | 44.7µM | – | – | – | 2.12µM
CN(C(=O)c1ccc(NC(=O)Cc2ccc([N+](=O)[O-])cc2)cc1)C1CC1 | · | – | – | · | – | –
Cc1cccc(S(=O)(=O)c2c(N)n(-c3ccccc3)c3nc4ccccc4nc23)c1 | – | – | – | – | – | –
COc1ccc(C2CC(c3ccco3)n3ncnc3N2)cc1 (stereo unspecified) | – | ? | – | – | ? | ?
CC1(C)CC(=O)C2=C(C1)c1c(ccc3ccccc13)NC2c1ccco1 (stereo unspecified) | 50µM | – | – | ? | ? | –
COC(=O)c1cc(S(=O)(=O)NCC2CCN(CCc3ccc(OC)cc3)CC2)cn1C | – | – | – | – | – | –
CCN(CC)CCNC(CC(=O)Nc1ccc(Cl)cc1Cl)C(=O)O (stereo unspecified) | 8.9µM | – | – | – | – | –
C=CCNc1nc(C(=O)OCC(=O)Nc2ccccc2C(F)(F)F)cs1 | –[12.7 µM] | – | – | ? | – | –
COc1ccc(N2CCN(C(=O)CN3C(=O)NC4(CCCc5ccccc54)C3=O)CC2)cc1 (stereo unspecified) | 39.8µM | – | – | – | – | –
Cc1[nH]n(-c2ccccc2)c(=O)c1N=Nc1ccc2c(c1)OCCO2 | 7.1µM | – | ? | 6.3µM | 22µM | –
COc1ccc(S(=O)(=O)Nc2nnc(C(C)(C)C)s2)cc1 | 1.78µM | ? | – | · | – | 7.52µM
O=C(Nc1ccccc1Cl)c1cc(C2CCCCN2S(=O)(=O)c2ccc(F)cc2F)on1 (stereo unspecified) | · | · | · | · | · | –
O=C(Cc1cccs1)Nc1ccc(S(=O)(=O)N2CCCCC2)cc1 | 8.91µM | – | – | – | ? | –
Cc1ccc(NC(=O)Cn2nnc(C(=O)NCc3ccc4c(c3)OCO4)c2N)cc1 | – | – | – | – | – | –
Cc1ccc(CNC(=O)CCCn2c(=O)c3ccccc3n(CC(=O)Nc3ccc(C)cc3)c2=O)cc1 | – | – | – | – | – | ·
COc1ccccc1-c1cncnc1Nc1ccccc1 | –[0.501 µM] | 28µM | · | · | · | ·
Cc1cc(C)n2cc(CSc3nnnn3-c3ccc(Cl)cc3)nc2n1 | 39.8µM | – | – | – | – | –
O=C(CN1CCc2[nH]c3ccccc3c2C1)N1CCCCC1 | –[12.7 µM] | – | – | – | – | –
SMILES | G9a block | VDR inh | HP1b binding inh | BAZ2B inh | JMJD2A Tudor inh | PLK1 PBD inh
O=C(N/N=C/c1ccc[nH]1)c1ccc(Cl)cc1 | – | – | – | – | – | –
Cc1nn(-c2ncc(C(F)(F)F)cc2Cl)c(=O)n1-c1c(F)cccc1F | 79µM | – | – | – | – | –
Cc1ccc2nc(N3CCOCC3)c(C=O)cc2c1 | – | – | – | – | – | –
Nc1[nH]nc2c1NN(c1ccc(Cl)cc1Cl)N2 | ? | – | – | 25µM | – | –
COc1ccc2c(c1)c1nnc(SC(C)C)nc1n2C | · | – | – | · | – | ·
CCC1C(O)=C(c2ccccn2)C(=N)N1c1ccccc1 (stereo unspecified) | 22µM | – | – | ? | – | –
COc1cc(C(C)=O)ccc1OCC(O)CN1CCN(S(=O)(=O)c2ccccc2)CC1 (stereo unspecified) | –[12.7 µM] | – | – | – | – | –
COc1ccc2c(c1)CCN=C2Cc1ccc(OC)c(OC)c1 | 3.98µM | – | – | – | – | –
CC(C)Cn1c(-c2ccco2)n[nH]c1=S | 7.08µM | – | – | ? | 3.98µM | –
C/C(=N/NS(=O)(=O)c1cccc([N+](=O)[O-])c1)c1c[nH]c2ccccc12 | 25.1µM | – | – | 50.1µM | – | –
CCn1cc(S(=O)(=O)CC(=O)Nc2ccc3c(c2)OCCO3)c2ccccc21 | ? | – | – | ? | ? | –
Cc1ccccc1Cn1c(CN2CCC(C(=O)NCc3cccnc3)CC2)cc2ccccc21 | – | – | – | ? | – | ·
CN(C)S(=O)(=O)c1cccc(C(=O)OCC(=O)NCc2ccc3c(c2)OCO3)c1 | – | – | – | · | – | –
Cc1ccnc(N2C(=O)c3ccccc3C2O)c1 (stereo unspecified) | – | – | – | – | – | –
COC(=O)c1cc(C)nc(Sc2ccccc2N)n1 | 3.55µM | 5.01µM | ? | – | 44.7µM | 1.68µM
O=C(C1CCCO1)N1CCN(C(c2ccccc2)c2ccccc2)CC1 (stereo unspecified) | 8.9µM | – | – | – | – | –
Cc1cc(C(=O)COC(=O)c2cc(O)c3ccccc3c2O)c(C)n1CC1CCCO1 (stereo unspecified) | 10µM | 71µM | 28µM | 50µM | 32µM | 8.4µM
CCCCN1C(=O)/C(=C2\SC(N3CCOCC3)=NC2=O)c2ccccc21 | – | – | – | – | – | –
Cc1noc(C)c1-c1ccc2ncnc(NC3CCNCC3)c2c1 | –[0.501 µM] | 45µM | · | · | · | ·
CCCc1nc2sc3c(=O)[nH]cnc3c2c2c1CCCC2 | · | · | · | – | · | ·
O=C(N/N=C\C=C\c1ccco1)c1cc(-c2ccc3ccccc3c2)n[nH]1 | 32µM | – | – | – | – | –
CCc1c(O)cc(=O)n(-c2ccccc2)c1-c1ccccc1 | ? | ? | – | 56µM | – | –
COc1ccc(C(=O)NCCc2c[nH]c3ccc(OC)cc23)cc1 | – | – | – | ? | – | –
O=C(Nc1nc2cc3c(cc2s1)OCCO3)C1=COCCO1 | – | ? | – | – | ? | 24µM
COc1ccc(N2C(S)=C(C#N)C(=O)NC2c2ccco2)cc1 (stereo unspecified) | 35µM | 40µM | – | – | – | ?
SMILES | G9a block | VDR inh | HP1b binding inh | BAZ2B inh | JMJD2A Tudor inh | PLK1 PBD inh
CCCCc1nc(N2CCN(C(=O)c3ccco3)CC2)c(C#N)c2c1CCCC2 | – | – | – | ? | – | –
COc1ccc(Cl)cc1C(=O)NNC(=O)C1COc2ccccc2O1 (stereo unspecified) | – | – | – | – | 22.4µM | 23.8µM
O=C(CSc1cccc[n+]1[O-])Nc1ccccc1C(F)(F)F | · | – | – | · | – | –
COc1ccc2c(c1)CC(C(=O)Nc1ccc(OC)cc1OC)CO2 (stereo unspecified) | – | – | – | – | – | ·
CC(Oc1cccc(Cl)c1)C(=O)NCc1ccc(S(N)(=O)=O)cc1 (stereo unspecified) | · | ? | – | – | ? | 18.9µM
Brc1cccc(Nc2nc(-c3cccnc3)cs2)c1 | · | – | – | – | – | –

Compound activity (PubChem BioAssay)
